Test results reported in PubChem BioAssay AID1159580 (chemical genetic matrix, 2015).
The campaign covered roughly 5,500 compounds. About 2,000 (36%) were called active. About 18% were inconclusive and are not listed. Cut-off read from the data, not from the text of the source: active = normalized growth mostly below about 0.91 (no sharp cut-off); inconclusive = no clear call, values can overlap the other calls; inactive = mostly above about 0.92. Some of the results follow.

Test: chemical genetic growth profiling, strain panel (AID 1159580);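 note: tested at 20 µM; growth read once vehicle control cultures reached saturation at 30 °C; 1 = growth at the plate median or of vehicle wells; lower values mean less growth of the strain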
Details: S. cerevisiae deletion strains, growth OD

Measured: normalized growth

Nc1ccc2c3c(cccc13)C(=O)NC2=O
inactive: locus YAL040C, strain CLN3, hits give low values 0.997 | locus YCL061C, strain MRC1 (second series), hits give low values 1 | locus YER002W, strain NOP16, hits give low values 0.998 | locus YGR078C, strain PAC10, hits give low values 0.981 | locus YMR307W, strain GAS1, hits give low values 0.995 | locus YNL128W, strain TEP1, hits give low values 0.988 | locus YNL175C, strain NOP13, hits give low values 0.999 | locus YNL197C, strain WHI3, hits give low values 1.01 | locus YNL224C, strain SQS1, hits give low values 0.985 | locus YOR083W, strain WHI5 (second series), hits give low values 0.965 | locus YPL055C, strain LGE1, hits give low values 1.01

COC1=C(OC)C(=O)C(CCCCCCCCCCO)=C(C)C1=O
inactive: locus YHR030C, strain SLT2, hits give low values 0.964 | locus YHR079C, strain IRE1, hits give low values 0.937 | locus YJL095W, strain BCK1, hits give low values 0.982 | locus YJR066W, strain TOR1, hits give low values 0.934 | locus YLR113W, strain HOG1, hits give low values 0.922 | locus YNL183C, strain NPR1, hits give low values 0.92 | locus YOR231W, strain MKK1, hits give low values 0.972 | locus YPL256C, strain CLN2, hits give low values 0.964
